# Assay results from PubChem BioAssay (NCATS).
# Results filed as inconclusive are left out. The source made the active and inactive calls. The call rests on the fitted dose curve; in most records, active means well fitted curve in the direction sought with a large enough effect; inconclusive means small, poorly fitted or top-dose-only effect, or another doubt; inactive means no such curve, though single readings can be large; an effect the other way counts as inactive or inconclusive.
# Test system: Zika virus NS2B-NS3 protease (linked construct)
# Assay: Confirmatory screen NINDS AMC qHTS for Zika virus inhibitors (AID 1347152);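 further: AMC fluorescence gain from cleaved Bz-Nle-KRR-AMC substrate over 15 min; top concentration of the series differs between compounds; 0% = no-inhibitor control and -100% = no-enzyme control; nearly all actives have a fitted effect of over 70% in size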
# Conditions: Purified linked NS2B-NS3, AMC substrate fluorescence; series mostly up to 110 µM; activity change, negative = inhibition: at the top concentration
# How it was run: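 Linked NS2B-NS3 protease, 1 nM, in 10 mM Tris-HCl pH 8.0, 0.01% Tween 20; compounds preincubated 15 min at room temperature. Nle-KRR-AMC 10 microM (Km 18.3 µM); 15-min fluorescence change (340/450 nm) fitted to 4-parameter Hill.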
row,SMILES,"activity change, negative = inhibition"
1,CCOC(=O)O[C@H](C)OC(=O)C1N2C(=O)[C@H](NC(=O)[C@H](N)c3ccccc3)C2SC1(C)C (some centres undefined),12.9% [at 56.6 µM] (inactive)
2,O=C(Nc1ccc(Oc2ccccc2)cc1)O[C@@H]1CO[C@H]2[C@@H]1OC[C@@H]2NS(=O)(=O)c1ccc2ccccc2c1,-0.102% (inactive)
3,Cc1c2ccccc2c(CSC(=N)N)c2ccccc12,16% [at 56.6 µM] (inactive)

# Test system: Zika virus NS2B-NS3 protease (unlinked complex)
# Assay: Confirmatory screen GU AMC qHTS for Zika virus inhibitors (AID 1347153);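 further: percent inhibition with 0% = no inhibitor control and 100% = no enzyme control; nearly all actives have a fitted effect of over 70% in size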
# Conditions: Recombinant NS2B-NS3 protease, AMC substrate fluorescence; series mostly up to 111 µM; activity, negative = inhibition: at the top concentration
# How it was run: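 Unlinked enzyme 25 nM, Tris pH 8.0/0.01% Tween 20; cpd 15 min RT, dark; + AMC substrate 10 µM (Km 18.3 µM); 340/450 nm read at t0 and 15 min; % inhibition → 4-param fit.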
row,SMILES,"activity, negative = inhibition"
1,CCOC(=O)O[C@H](C)OC(=O)C1N2C(=O)[C@H](NC(=O)[C@H](N)c3ccccc3)C2SC1(C)C (some centres undefined),11.3% [at 57.1 µM] (inactive)
2,O=C(Nc1ccc(Oc2ccccc2)cc1)O[C@@H]1CO[C@H]2[C@@H]1OC[C@@H]2NS(=O)(=O)c1ccc2ccccc2c1,1.69% (inactive)
3,Cc1c2ccccc2c(CSC(=N)N)c2ccccc12,-7.13% [at 57.1 µM] (inactive)

# Test system: not listed separately
# Assay: ZIKV-mCherry secondary qHTS for Zika virus inhibitors (AID 1347158); further: top concentration of the series differs between compounds
# Conditions: Vero cells, ZIKV-mCherry infection imaging, 48-72 h; series mostly up to 49.2 µM; activity change, negative = inhibition: at the top concentration
# How it was run: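 After overnight seeding at 37 °C, Vero cells receive compound and then ZIKV-mCherry (MOI 1). Following 48-72 h infection, cells are fixed, counterstained with Hoechst, and imaged; percent infected cells is derived from an mCherry intensity cut-off of 450 RFU.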
row,SMILES,"activity change, negative = inhibition"
1,O=C(O)COc1ccc(-c2nccc3c2C(=O)N(Cc2cccc(C(F)(F)F)c2)CC(COc2cccc(F)c2)O3)cc1 (centres undefined),337% (inactive)
2,COc1ccccc1C(=O)Nc1ccc(C(=O)OCc2cc(=O)n3c4c(sc3n2)CCCC4)cc1,20.6% [at 32.6 µM] (inactive)
3,Cc1cc(S(=O)(=O)Nc2ccc(C(=O)O)cc2)c(C)c(S(=O)(=O)c2ccc(Cl)cc2)c1,33.8% (inactive)
4,N#Cc1ccc(OCC2CN(Cc3c[nH]c4ccccc34)C(=O)c3c(ccnc3-c3ccc(OCC(=O)O)cc3)O2)cc1 (centres undefined),21.9% (inactive)
5,CCOc1ccc(S(=O)(=O)Nc2cc3c(C(=O)OCc4ccccc4)c(C)oc3c3ccccc23)cc1,372% (inactive)
6,Clc1nc2n[nH]nc2nc1Cl,522% (inactive)
7,CCCCc1nn2c(=O)cc(COC(=O)c3ccc(NC(=O)CCc4ccccc4)cc3)nc2s1,-25.8% (inactive)
8,Cc1ccc(-c2nnc(Nc3ccccc3)c3ccccc23)cc1S(=O)(=O)NCc1nc2ccccc2[nH]1,4.55% [at 32.6 µM] (inactive)
